Screening results as filed in PubChem BioAssay.
Compounds with a hit are over-represented: about 5.7% of the library has one in this group of screens.
B2AR arrestin: agonists driving beta-arrestin recruitment to human beta2-adrenergic receptor; P07550; beta-arrestin recruitment to beta2AR, cell-based reporter; Potency, µM (highest dose often 46.1 µM), most hits filed as activators; hit rate 0.02% among 330,000; further: nearly all actives have a fitted effect of over 65% in size
RORg inh: blocks mouse ROR gamma transcriptional activity | Drosophila S2 Gal4-RORgamma UAS-luciferase reporter, 20 h | Potency, µM (series often up to 53.6 µM), usual class: inhibitors | hit rate 5.4% among 310,000 | AID 2551; further: nearly all actives have a fitted effect of over 60% in size
Target sequence (P51450 whole entry, looked up, the tested form may be a part): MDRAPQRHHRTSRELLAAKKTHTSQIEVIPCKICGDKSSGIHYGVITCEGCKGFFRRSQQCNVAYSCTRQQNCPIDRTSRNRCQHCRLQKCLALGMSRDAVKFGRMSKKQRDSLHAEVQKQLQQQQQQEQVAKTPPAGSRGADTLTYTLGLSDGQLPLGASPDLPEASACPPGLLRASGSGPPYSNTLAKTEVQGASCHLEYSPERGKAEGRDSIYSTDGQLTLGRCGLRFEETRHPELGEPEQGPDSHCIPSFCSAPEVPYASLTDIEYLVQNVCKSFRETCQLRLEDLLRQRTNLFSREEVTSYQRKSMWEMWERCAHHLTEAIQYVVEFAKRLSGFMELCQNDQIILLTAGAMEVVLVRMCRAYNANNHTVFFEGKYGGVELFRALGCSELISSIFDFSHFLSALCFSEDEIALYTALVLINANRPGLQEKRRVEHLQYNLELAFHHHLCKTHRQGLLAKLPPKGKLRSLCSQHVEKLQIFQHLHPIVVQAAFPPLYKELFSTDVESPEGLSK
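Schneider cells (Drosophila), stable Gal4 DBD–ROR gamma + UAS-luc; 1 hr cmpd preincubation; Cu2+ induction 700 uM final; 20 hr ambient; luminescence.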
NPSR antag: blocks cAMP signaling of the human neuropeptide S receptor | Q6W5P4 | CHO-NPSR cells, cAMP TR-FRET, antagonist mode | Potency, µM (highest dose often 38.3 µM), most hits filed as inhibitors | hit rate 1% among 220,000 | AID 1461; further: nearly all actives have a fitted effect of over 50% in size
Gal4-VP16 FLuc: counter-screen for ROR gamma inhibitors: Gal4-VP16 reporter; Drosophila S2 Gal4-VP16 UAS-luciferase, luminescence, 20 h; Potency, µM (top dose mostly 53.6 µM), actives largely listed as inhibitors; hit rate 3.5% among 310,000;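 further: Gal4-VP16 expression switched on by copper sulfate through the metallothionein promoter; nearly all actives have a fitted effect of over 50% in size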
Large screens that a line does not name were inactive. The call rests on the fitted dose curve; in most records, active means well fitted curve in the direction sought with a large enough effect; inconclusive means small, poorly fitted or top-dose-only effect, or another doubt; inactive means no such curve, though single readings can be large; an effect the other way counts as inactive or inconclusive.

O=C(O)c1cc2c(ccc3ccccc32)oc1=O	none
Oc1ccc(/C=N/Nc2nccnc2Cl)c(O)c1	RORg inh inconclusive, Gal4-VP16 FLuc 16µM
CCOc1ccc(/C=N/NC(=O)CC(=O)NCc2ccccc2)cc1	none
CCn1nc(NC(=O)c2ccncc2)c2cc3cccc(C)c3nc21	none
CCCCn1c(-c2csc3ccccc23)n[nH]c1=S	RORg inh 7.9µM, Gal4-VP16 FLuc inconclusive
S=c1[nH]c2ccccc2n1Cc1ccccc1	RORg inh inconclusive, Gal4-VP16 FLuc 7.1µM (no result: NPSR antag)
COc1ccccc1-c1nnc(SCC(=O)Nc2ccc(Cl)cc2Cl)o1	none
COCCn1c(Cc2cccn2C)nnc1SCC(=O)NCc1ccc2c(c1)OCO2	none
COc1cc(-c2nc(CN3CCCN(C(=O)c4ccco4)CC3)c(C)o2)ccc1F	none
Cc1ccccc1Nc1nc(Nc2ccccc2C)nc(SC2=NCCS2)n1	RORg inh 6.3µM, NPSR antag inconclusive, Gal4-VP16 FLuc 7.1µM
CCC1Sc2ccc(S(=O)(=O)Nc3ccc(OC)cc3)cc2NC1=O (stereo not given)	none (no result: NPSR antag)
CCCCn1c(-c2csc3c2CCC(C)C3)n[nH]c1=S (stereo not given)	RORg inh 0.79µM, NPSR antag inconclusive, Gal4-VP16 FLuc 2.5µM
Cc1ccsc1/C=C/c1ccc2cccc(O)c2n1	RORg inh 4.5µM, Gal4-VP16 FLuc inconclusive
S=C(NC12CC3CC(CC(C3)C1)C2)N1CCCC1	RORg inh 14.1µM, Gal4-VP16 FLuc inconclusive
O=C1OCCC1Sc1nc2ccccc2c(=O)n1Cc1ccccc1 (stereo not given)	none
O=C(C1CCCCC1)N1CCC(c2nc3ccccc3[nH]2)CC1	none
c1ccc(N/N=C(\Cc2nc3ccccc3[nH]2)c2ccccc2)cc1	Gal4-VP16 FLuc inconclusive
COCCNC(=S)N/N=C(\C)c1cccc([N+](=O)[O-])c1	RORg inh 3.5µM, Gal4-VP16 FLuc 7.1µM
O=C(NNC(=S)Nc1ccc(F)cc1)c1ccccc1OC(F)F	RORg inh 2.82µM
CCCOc1ccc(C(=O)NC(=S)N2CCN(c3cc4c(cc3F)c(=O)c(C(=O)O)cn4CC)CC2)cc1	RORg inh 1.8µM (no result: NPSR antag)
COc1ccc(-n2c(=O)c3c4c(sc3n3c(=S)[nH]nc23)CCCC4)cc1	RORg inh 7.9µM, Gal4-VP16 FLuc 13µM
Cc1ccc(-c2nn(-c3ccccc3)cc2CSC(=N)N)cc1	RORg inh inconclusive, NPSR antag inconclusive, Gal4-VP16 FLuc inconclusive
CCN(CC)CCn1c(NC(=O)c2ccc(C(F)(F)F)cc2)nc2ccccc21	RORg inh 0.22µM, Gal4-VP16 FLuc 0.35µM
COCCn1c(C)cc(C(=O)Cn2nc(C(=O)O)c3ccccc3c2=O)c1C	RORg inh 5.6µM, Gal4-VP16 FLuc inconclusive
N[C@@](C(=O)O)(c1ccc(P(=O)(O)O)cc1)C1CC1	none (no result: B2AR arrestin, NPSR antag)
COc1ccc(C(=O)NNC2CC(=O)N(Cc3ccc(Cl)cc3)C2=O)cc1OC (stereo not given)	RORg inh inconclusive, Gal4-VP16 FLuc 7.08µM
CCc1cc2c(=O)c(-c3nc(C)cs3)coc2cc1OC(C)C(=O)NCCO (stereo not given)	none
CCc1ccc(/C=C2\Oc3c(ccc(O)c3CN3CCN(C)CC3)C2=O)cc1	RORg inh inconclusive, NPSR antag 10µM
O=C1CC(c2cccc(O)c2)Oc2ccccc21 (stereo not given)	none (no result: RORg inh, NPSR antag, Gal4-VP16 FLuc)
O=C(CCn1cnc(-c2ccccc2)c1-c1ccccc1)N/N=C/c1ccccc1O	RORg inh inconclusive, Gal4-VP16 FLuc 2.8µM
N#Cc1cnn2c(-c3ccccc3)ccnc12	none (no result: B2AR arrestin)
CCCCn1c(=O)n(Cc2cccc(F)c2)c(=O)c2c1ncn2Cc1ccco1	RORg inh 3.16µM, NPSR antag inconclusive, Gal4-VP16 FLuc inconclusive
CN1/C(=C\C(=O)c2cccc(S(=O)(=O)N3CCCCC3)c2)C(C)(C)c2ccccc21	RORg inh inconclusive
O=C(Nc1nc(-c2ccccn2)cs1)c1ccc(Cl)s1	none
CC1CCC/C(=N/Nc2nc3ccccc3s2)C1 (stereo not given)	RORg inh 6.3µM, NPSR antag inconclusive, Gal4-VP16 FLuc inconclusive
CCCCCCCCOc1c(OC)cc(/C=C/C(=O)N2CCN(c3ccc(C)c(C)c3)CC2)cc1OC	none (no result: B2AR arrestin, NPSR antag)
COc1cc(/C=C(/C(=O)c2cccs2)c2nc3ccccc3[nH]2)cc(OC)c1O	RORg inh inconclusive, NPSR antag 13µM, Gal4-VP16 FLuc inconclusive
N#C/C(C(=O)Oc1ccccc1)=C1/Nc2ccccc2-c2ccccc21	none
CC1CCN(S(=O)(=O)c2ccc(C(=O)Nc3nnc(-c4ccncc4)o3)cc2)CC1	RORg inh 1.1µM, Gal4-VP16 FLuc 4µM
S=C(Nc1ccc(Cl)cc1)NC1CCN(Cc2ccccc2)CC1	RORg inh 18µM, Gal4-VP16 FLuc inconclusive
CCOc1ccccc1NC(=S)NCC1CCCO1 (stereo not given)	RORg inh 11.2µM, Gal4-VP16 FLuc inconclusive
O=C(Nc1ncccn1)c1cc(-c2ccc(F)cc2)nc2ccccc12	none
C=CCc1cccc2cc(C(=O)Nc3ccc(F)cc3)c(=O)oc12	none
CC(C)[C@H](NC(=O)c1ccco1)C(=O)OCC(=O)c1ccc2c(c1)NC(=O)CO2	none
COc1ccc(OCCn2cc(/C=N/NC(=O)c3ccncc3)c3ccccc32)cc1	RORg inh 5µM, Gal4-VP16 FLuc 8.9µM
CNC(=S)NCCc1ccc(OC)cc1	RORg inh inconclusive
S=c1nc(Cc2ccc(Cl)cc2)[nH]c2ccccc12	RORg inh 1.78µM, Gal4-VP16 FLuc 11.2µM
CC1=CC(C)(C)NC(=S)N1c1ccccc1C	RORg inh 2.24µM
CC(C)CNC(=S)N1CCN(C(c2ccccc2)c2ccccc2)CC1	RORg inh 12.6µM, Gal4-VP16 FLuc inconclusive
N#CC(C(=O)C1CCCCC1)c1nc2ccccc2[nH]1 (stereo not given)	RORg inh 3.5µM, Gal4-VP16 FLuc 7.9µM
CCC1CN2CCC1CC2[C@@H](NC(=S)Nc1cc(C(F)(F)F)cc(C(F)(F)F)c1)c1cccc2ccc(OC)cc12 (stereo not given in full)	none (no result: B2AR arrestin, NPSR antag)
OCc1ccc(O)c2ncccc12	RORg inh 13µM, Gal4-VP16 FLuc 18µM
O=C(CCl)Nc1cccc2ncccc12	RORg inh 18µM, Gal4-VP16 FLuc inconclusive
CCn1c(-c2cccc(S(=O)(=O)N3CCCC3)c2)n[nH]c1=S	RORg inh inconclusive, NPSR antag inconclusive
COc1cc2[nH]c(=S)n(C3CCCC3)c(=O)c2cc1OC	RORg inh 4.5µM, Gal4-VP16 FLuc 2.8µM
CCCCN(C)CCOc1ccccc1OCC	none
Cc1cc(C)c(S(N)(=O)=O)c(C)c1-n1cnnn1	RORg inh 8.9µM
C=CCC(Nc1ccccc1)C12C=CC(O1)C(C(=O)OC)=C2C(=O)OC (stereo not given)	RORg inh 5.62µM, NPSR antag inconclusive, Gal4-VP16 FLuc 6.31µM
COc1ccc(CN2C(=O)/C(=C/c3ccc(-c4ccc(Cl)c(C(=O)O)c4)o3)SC2=S)cc1	NPSR antag 6.3µM
Cc1ccccc1NC(=S)Nc1ccc(Br)cc1	RORg inh 11µM, Gal4-VP16 FLuc 11µM
COc1ccc(NC(=S)N(CCc2c(C)[nH]c3ccc(C)cc23)Cc2cccnc2)cc1	RORg inh inconclusive
Cc1ccc(N/C=C/C(=O)c2cccs2)cc1C	RORg inh 12.6µM, Gal4-VP16 FLuc inconclusive
Nc1ccc(/C=C/C(=O)c2ccco2)cc1	RORg inh inconclusive, Gal4-VP16 FLuc inconclusive
